This is a sample that favours compounds with a hit; in the whole collection about 1% have one here.
WRN inhibitor: blocks human WRN helicase; Potency, µM (doses to about 114 µM), for inactives: at the highest dose activity change, negative = inhibition, most hits filed as inhibitors; WRN helicase unwinding, fluorescent forked duplex, kinetic; Q14191; 360,000 tested, 0.46% active; note: nearly all actives have a fitted effect of over 55% in size
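Fluorescence dequenching readout, ex 525 nm/em 598 nm, kinetic mode: forked duplex DNA (100 nM final) with adjacent fluorophore and quencher unwound by WRN (20 nM final) with 2 mM ATP. Compound preincubation 15 min, room temperature.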
FEN1 inh: human FEN1 inhibition. AID 588795. Recombinant FEN1 flap cleavage, fluorescence, 15 min. Potency, µM (series often up to 114 µM), for inactives: at the top dose activity change, negative = inhibition, actives largely listed as inhibitors. 390,000 tested, 0.35% active; note: nearly all actives have a fitted effect of over 65% in size
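Enzyme 10 nM, 15 min RT preincubation with compound; start with substrate 50 nM final; reads at 0 and 15 min; qHTS titration, four-parameter Hill fit.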
BLM inh: blocks DNA unwinding by human BLM helicase | recombinant BLM DNA unwinding, fluorescence dequenching | Potency, µM (doses to about 56.1 µM), without a hit: top-dose activity change, negative = inhibition, usual class: inhibitors | 350,000 tested, 0.2% active | AID 2528;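 note: plate controls were vehicle for no effect and no enzyme for full effect; nearly all actives have a fitted effect of over 35% in size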
APE1 inh: APE1 (human) endonuclease inhibition | recombinant APE1, TAMRA/BHQ-2 abasic DNA cleavage fluorescence | Potency, µM (series often up to 65.8 µM), for the others: at the top dose activity change, negative = inhibition, usual class: inhibitors | 350,000 tested, 0.35% active | AID 2517;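 note: plate controls were vehicle for no effect and reference inhibitor for full effect; nearly all actives have a fitted effect of over 55% in size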
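Kinetic fluorescence read (525 ex/598 em nm, three reads 60 s apart) of AP-site incision; signal = third minus first read. Enzyme 0.75 nM, dual-labelled THF duplex 50 nM, compound preincubation 15 min RT.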
L3MBTL1 inh: blocks human L3MBTL1; Q9Y468; AlphaScreen L3MBTL1–H3K9me1 peptide binding; Potency, µM (titrated, usually from 57.1 µM), for inactives: at the highest dose activity, negative = inhibition, hits mostly inhibitors; 230,000 tested, 0.66% active; note: nearly all actives have a fitted effect of over 60% in size
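AlphaScreen assay: L3MBTL1 (50 nM final) was preincubated 30 min at room temperature with biotinylated H3(1-15)K9me1 peptide (75 nM final), then 30 min with library compounds; streptavidin donor and nickel chelate acceptor beads (10 ug/mL final) added, 30 min dark.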
RECQ1 inh: blocks DNA unwinding by human RECQ1; P46063; RECQ1 DNA unwinding, red fluorescence kinetic read; Potency, µM (top dose mostly 57.3 µM), without a hit: at the top dose activity, negative = inhibition, most hits filed as inhibitors; 240,000 tested, 0.54% active;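 note: plate controls were vehicle for no effect and no enzyme for full effect; nearly all actives have a fitted effect of over 30% in size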
Target sequence (P46063 whole entry, looked up): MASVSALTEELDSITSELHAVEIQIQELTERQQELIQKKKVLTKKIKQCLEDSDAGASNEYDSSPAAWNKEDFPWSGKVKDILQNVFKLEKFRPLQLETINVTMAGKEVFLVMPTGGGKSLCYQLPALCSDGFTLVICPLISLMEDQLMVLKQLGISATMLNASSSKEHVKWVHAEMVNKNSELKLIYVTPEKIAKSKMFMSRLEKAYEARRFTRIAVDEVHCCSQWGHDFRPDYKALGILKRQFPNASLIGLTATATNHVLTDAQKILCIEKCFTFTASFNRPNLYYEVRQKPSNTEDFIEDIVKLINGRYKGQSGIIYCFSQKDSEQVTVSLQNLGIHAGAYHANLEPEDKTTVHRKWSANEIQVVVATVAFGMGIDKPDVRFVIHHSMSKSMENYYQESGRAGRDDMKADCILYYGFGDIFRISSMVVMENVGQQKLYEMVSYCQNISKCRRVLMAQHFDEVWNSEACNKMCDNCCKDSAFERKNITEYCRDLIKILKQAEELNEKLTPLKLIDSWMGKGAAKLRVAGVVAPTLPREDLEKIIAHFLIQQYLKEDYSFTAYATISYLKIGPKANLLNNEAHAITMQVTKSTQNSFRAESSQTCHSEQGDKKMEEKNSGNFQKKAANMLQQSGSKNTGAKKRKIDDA
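RECQ1T1 50 nM; forked duplex (20 bp + 30-nt ss tails) 200 nM, ATP 2 mM final; pH 8.0, 2 mM MgCl2, 2.5 ug/ml poly(dI-dC); 15 min compound preincubation; discontinuous kinetic read over 2 h at RT.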
An asterisk follows results filed as active; i = inactive; ? = inconclusive; · = not tested or not shown; ! = not confirmed by another sample; [ ] = another dose, or the depositor's remark. Calls come from the whole dose curve; as a rule, active = well fitted curve in the direction sought with a large enough effect; inconclusive = small, poorly fitted or top-dose-only effect, or another doubt; inactive = no such curve, though single readings can be large; an effect the other way counts as inactive or inconclusive. Unless noted, % is set by controls: 0 for no effect and ±100 for the full control effect; potency is the fitted concentration of half-maximal effect.

SMILES | WRN inhibitor | FEN1 inh | BLM inh | APE1 inh | L3MBTL1 inh | RECQ1 inh
O=C(NC1CCCCC1)OC1CC2CC1[C@H]1CCCCN1C2=O (stereo not given in full) | 10% | · | · | · | · | ·
Nc1ccc(N2CCCCC2)cc1N1CCCCC1 | 1% | 2% | -3% | -2% | ? | 8%
CNc1ccc(O)cc1 | · | · | · | -8% | · | 32µM*
COc1cc(C=c2c3ccccc3n3c2cc(-c2ccccc2)[n+]3C)cc(OC)c1OC | -1%[11.6 µM] | ? | · | · | · | ·
COC1[C@@H](O[C@@H]2O[C@H](C)[C@@H](O[C@H]3C[C@@](C)(O)[C@H](OC(=O)CC(C)C)[C@H](C)O3)[C@H](N(C)C)[C@H]2O)[C@@H](CC=O)C[C@@H](C)[C@@H](O)/C=C/C=C/C[C@@H](C)OC(=O)C[C@H]1OC(C)=O (stereo not given in full) | · | · | · | -2%[21 µM] | · | ·
CCC(c1nnc(SCc2nc3ccccc3s2)n1Cc1ccccc1)N(C)C (stereo not given) | -5% | -11% | 0% | -2% | -11% | -3%
O=C(c1ccco1)N1CCN(C(=O)c2cnn(-c3ccc(Cl)cc3)c2C2CCNCC2)CC1 | -4% | 16% | 0% | 11% | · | ·
Cc1ccc(S(=O)(=O)/N=C2\C=C(Nc3cccc(C(=O)O)c3)C(=O)c3ccccc32)cc1 | 8% | ? | 20µM* | -13% | · | ·
Cc1cccnc1NCc1ccc(O)c2ncccc12 | -6% | -29% | 1% | 4% | 28µM* | -1%
Cc1c(C(=O)Nc2ccc(F)cc2)cn2c(nc3ccccc32)c1C#N | -1% | 9% | -7% | 28% | · | -8%
O=C(CCc1ccccc1)N1CCCC(Nc2ccc(F)cc2)C1 (stereo not given) | 6% | -3% | 0% | -7% | · | ·
O=C(c1cccs1)c1no[n+]([O-])c1C(=O)c1cccs1 | 28µM* | 5% | -17% | -3% | -6% | 0%
Cc1ccc(SCC(Cc2ccccc2)N2CCN(C)CCC2=O)cc1 (stereo not given) | · | -16% | -3% | 10% | · | 3%
Cc1ccc(Nc2c([N+](=O)[O-])ccc3nonc23)c(C)c1 | -5% | 12% | -3% | -14% | · | ·
C#CCOCCOCCOCCNc1nc(N2CCN(C(=O)CCCCCCCCCCNC(=O)Cn3cc(C[C@@H](C)O)nn3)CC2)nc(N2CCN(C(=O)CCCCCCCCCCNC(=O)[C@H](CCCN=C(N)N)n3cc(C[C@@H](C)CC)nn3)CC2)n1 | ? | 89µM* | · | ? | ? | ·
O=C1NC(=S)NC1=Cc1ccco1 | -118% | 45µM* | · | · | · | ·
Cc1ccc(S(=O)(=O)ON2C(=O)c3ccccc3C2=O)c(C)c1 | 45µM* | ? | 2% | 15% | 8% | -2%
CCn1c(SCC(=O)Nc2ccc3c(c2)c2ccccc2n3CC)nnc1-c1ccco1 | 185% | 50µM* | 1% | -3% | -3% | -13%
Cc1cc(C)cc(-n2cccc2/C=C2/C(=N)N3C(=NC2=O)SN=C3S(C)(=O)=O)c1 | -11%[11.6 µM] | -6% | 32µM* | ? | · | 32µM*
COc1cc(C)cc(C(=O)O)c1C1=C(O)c2cccc(O)c2C(=O)C1=O | ? | ? | -11% | 35µM* | · | ?
COc1cc2c(NC3CCN(C(C)C)CC3)nc(N3CCCN(C)CC3)nc2cc1OCCOCCN(C)C | · | 40µM* | · | · | · | ·
COc1ccc(CCNC(=O)C(=O)c2cn(CC(=O)N3CCCC3)c3ccccc23)cc1 | 5% | · | · | · | · | ·
O=C(CSc1nnc(-c2cccc(S(=O)(=O)N3CCCC3)c2)n1-c1ccccc1)Nc1cccc(C(=O)O)c1 | -7% | -17% | -17% | -4% | · | i
O=C1C(Cl)=C(NC2CCc3ccccc32)C(=O)c2ncccc21 (stereo not given) | · | · | 2.5µM* | ? | · | 11µM*
CC(C)Oc1ccc(C(=O)N2CC(=O)Nc3ccc(F)cc3C2c2ccc(F)cc2)cc1 (stereo not given) | · | -16% | -6% | · | · | ·
SMILES | WRN inhibitor | FEN1 inh | BLM inh | APE1 inh | L3MBTL1 inh | RECQ1 inh
Cc1ccc(C2C(C#N)=C(N)Oc3n[nH]c(-c4cccs4)c32)cc1 (stereo not given) | -11% | 4% | -4% | -1% | -2% | -5%
CCC(=O)Nc1cc(OC)c(NC(=S)Nc2ccccc2CC)cc1OC | 4% | · | · | · | · | ·
COc1cccc(/C=N/Nc2nc(Nc3ccc([N+](=O)[O-])cc3)nc(N3CCCC3)n2)c1O | 50µM* | -25% | 28µM* | -12% | · | ?
C=CCc1cc(/C=C/c2nc(O)c([N+](=O)[O-])c(=O)[nH]2)cc(OC)c1O | 45µM* | 45µM* | -6% | ? | ? | ?
CCOc1cc(/C=C2\C(=O)N(CCc3ccc(OC)c(OC)c3)C(C)=C2C(=O)OC)ccc1O | 79µM* | -18% | -5% | 8% | -4% | 0%
C1=Cc2ccccc2/C1=C\c1cc[cH-]c1.[Fe+2].c1cc[cH-]c1 | · | 13µM* | · | · | · | ·
CCCCc1ccc(C2C(C#N)=C(N)SC(N)=C2C#N)s1 | · | · | -21% | 13% | -13% | 22µM*
CC(C)c1ccc(S(=O)(=O)/N=C2/C=C(Sc3ncn[nH]3)C(=O)c3ccccc32)cc1 | 32µM* | 79µM* | 10µM* | 4% | ? | 0%
COCCN(C(=O)COC(=O)Cc1coc2cc3c(cc12)CCC3)c1c(N)n(Cc2ccccc2)c(=O)[nH]c1=O | ? | 3% | · | 9.5µM* | ? | ·
CNc1cccccc1=S | -12%[11.6 µM] | -10% | -2% | ? | 4µM* | ?
COc1cc2nc(N(C)C)nc(NC3CCN(C)CC3)c2cc1OC | · | 28µM* | · | · | · | ·
COCCn1c(=NC(=O)c2ccc(S(=O)(=O)N3CCc4ccccc4C3)cc2)sc2cc(S(N)(=O)=O)ccc21 | -12% | -3% | -7% | 11% | -9% | -10%
COC(=O)C1=C(C(=O)OC)[C@@H]2N(C)c3ccccc3[C@@]23C[C@@H](C(=O)OC)N=C3N1 | 5% | -1% | -2%[12.4 µM] | 2%[12.4 µM] | · | 7%[11.5 µM]
O=Cc1ccc(O)c2ncccc12 | 9%[57.1 µM] | ? | 3% | -4% | 4µM* | -1%
N#CC1=C(N)n2c(s/c(=C\c3cccs3)c2=O)=C(C#N)C1c1cccs1 (stereo not given) | -11%[11.6 µM] | ? | -18% | -7% | -7% | ?
O=C1C2C(C(=O)N1/N=C/c1cc([N+](=O)[O-])c(O)cc1O)C1C=CC2C12CC2 (stereo not given) | ? | -32% | -9% | ? | 32µM* | ?
O=[N+]([O-])c1cc(Cl)ccc1Nc1ccccc1 | -10% | -14% | -4% | 0% | 28µM* | ·
COC(=O)c1ccccc1NC(=O)COC(=O)c1ccccc1N=Nc1ccc(N(C)C)cc1 | -16% | -10% | -10% | 0% | 10µM* | 5%
COc1cc(OC)c(NC(=O)CCCn2nc(C)c3sc4ccccc4c3c2=O)cc1Cl | · | 35µM* | 3% | · | · | ·
O=C(O)C1OC(Oc2c(-c3ccc(O)c(O)c3)oc3cc(O)cc(O)c3c2=O)C(O)C(O)C1O (stereo not given) | ? | 11µM* | 1% | 7.1µM* | ? | -21%
COc1ccccc1-c1csc(N2CCC(C(N)=O)CC2)n1 | · | · | · | 8% | · | ·
CC(=O)c1cc(-c2ccccc2)n(CCC(=O)NCCc2ccccc2)c1C | · | 8% | 0% | · | · | ·
COc1cccc(/C=N\NC(=O)c2ccc(Cn3cc(Br)c([N+](=O)[O-])n3)o2)c1O | -18% | -13% | 32µM* | 4% | -8% | 6%
CC(=O)Nc1cncc(-c2cccc(C(=O)N3CCOCC3)c2)n1 | -8% | · | · | · | · | ·
COc1ccc(N(Cc2ccccc2)C(=O)c2nc(S(C)(=O)=O)ncc2Cl)cc1 | · | 9% | -14% | · | · | ·
CCN1CCN(Cc2ccc(NC(=O)c3ccc(C)c(/C=C/c4cnc(Nc5cc(N6CCNCC6)nc(C)n5)cn4)c3)cc2C(F)(F)F)CC1 | 20µM*! | 13µM* | 33% | ? | -4% | ·

Screening results: PubChem BioAssay, National Center for Advancing Translational Sciences (NCATS)
